Experimental data taken from the supplement of paper PMC10849652.
Targets with a hit are over-represented here; the source holds about 7,900 in all. About 0.6% of all pairs of compound and target were hits. Values without a mark were called inactive.

Assays:
Test in all cases: log2 fold change, soluble protein after heating vs DMSO (PISA); higher = thermal stabilisation; K562 cells, 10 uM, 30 min; active = over 0.2 and 3.5 SD of the protein, either way, in both replicates (recomputed)
[1] = compound: CS(=O)(=O)c1ccc(-c2cnc(N)c(C(=O)Nc3ccccc3)n2)cc1
Procedure, shortened: (§1)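 Soluble protein was quantified by TMTpro 16plex LC-MS/MS after channel sums were equalised. It was obtained as the supernatant after 21,000xg for 90 min from pooled aliquots of K562 cells (2×10^6 cells/mL, 10 μM compound, 30 min) heated for 3 min across 48°C-58°C and extracted in PBS with 0.5% NP-40 at 4°C. Thermal stability values are relative to control samples and come from duplicates. They are given as log2 fold changes.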

[2] = compound: C[C@@H](Oc1cc(-c2cnn(C3CCNCC3)c2)cnc1N)c1c(Cl)ccc(F)c1Cl [crizotinib]
Procedure, shortened: as §1

[3] = compound: C[C@@H]1COCCN1C2=NC(=NC(=C2)C3(CC3)S(=O)(=O)C)C4=C5C=CNC5=CC=C4
Procedure, shortened: as §1

[4] = compound: C[C@H](C1=CC=C(C=C1)C(=O)NC2=C3C=CNC3=NC=C2)N
Procedure, shortened: as §1

[5] = compound: C[C@H](Nc1ncnc2nc[nH]c12)c1cc2cccc(Cl)c2c(=O)n1-c1ccccc1 [duvelisib]
Procedure, shortened: as §1

[6] = compound: Cc1cc(Nc2cc(CN3CCOCC3)c3nc(C)c(Cc4ccc(Cl)cc4F)n3n2)n[nH]1 [gandotinib]
Procedure, shortened: as §1

[7] = compound: Cc1cc(Nc2cc(N3CCN(C)CC3)nc(Sc3ccc(NC(=O)C4CC4)cc3)n2)n[nH]1 [tozasertib]
Procedure, shortened: as §1

[8] = compound: Cc1cc(SCc2sc(-c3ccc(C(F)(F)F)cc3)nc2C)ccc1OCC(=O)O
Procedure, shortened: as §1

[9] = compound: Cc1ccc(-n2nc(C(C)(C)C)cc2NC(=O)Nc2ccc(OCCN3CCOCC3)c3ccccc23)cc1 [doramapimod]
Procedure, shortened: as §1

[10] = compound: Cc1ccc(C(=O)N(CCCN)[C@@H](c2nc3cc(Cl)ccc3c(=O)n2Cc2ccccc2)C(C)C)cc1 [ispinesib]
Procedure, shortened: as §1

Chain of UniProt O00258 (O00258 whole entry, looked up): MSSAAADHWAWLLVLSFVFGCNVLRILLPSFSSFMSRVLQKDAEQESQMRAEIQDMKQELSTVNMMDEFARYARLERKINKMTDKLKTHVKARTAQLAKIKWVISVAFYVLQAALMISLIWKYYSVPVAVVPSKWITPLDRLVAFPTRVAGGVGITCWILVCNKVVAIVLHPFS
Chain of UniProt Q96AJ9 (Q96AJ9 whole entry, looked up): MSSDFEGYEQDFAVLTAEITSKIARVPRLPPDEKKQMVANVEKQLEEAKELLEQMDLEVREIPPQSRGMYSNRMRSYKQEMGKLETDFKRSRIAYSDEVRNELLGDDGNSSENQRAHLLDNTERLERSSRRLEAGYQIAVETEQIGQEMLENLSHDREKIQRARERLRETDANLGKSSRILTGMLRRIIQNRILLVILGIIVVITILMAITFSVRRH
Chain of UniProt O43617 (O43617 whole entry, looked up): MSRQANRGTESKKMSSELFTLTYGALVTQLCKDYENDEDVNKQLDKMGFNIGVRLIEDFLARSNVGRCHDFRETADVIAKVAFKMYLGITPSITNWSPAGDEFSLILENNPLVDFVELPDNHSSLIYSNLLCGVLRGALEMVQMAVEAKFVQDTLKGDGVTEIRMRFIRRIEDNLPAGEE
Chain of UniProt Q8IZ69 (Q8IZ69 whole entry, looked up): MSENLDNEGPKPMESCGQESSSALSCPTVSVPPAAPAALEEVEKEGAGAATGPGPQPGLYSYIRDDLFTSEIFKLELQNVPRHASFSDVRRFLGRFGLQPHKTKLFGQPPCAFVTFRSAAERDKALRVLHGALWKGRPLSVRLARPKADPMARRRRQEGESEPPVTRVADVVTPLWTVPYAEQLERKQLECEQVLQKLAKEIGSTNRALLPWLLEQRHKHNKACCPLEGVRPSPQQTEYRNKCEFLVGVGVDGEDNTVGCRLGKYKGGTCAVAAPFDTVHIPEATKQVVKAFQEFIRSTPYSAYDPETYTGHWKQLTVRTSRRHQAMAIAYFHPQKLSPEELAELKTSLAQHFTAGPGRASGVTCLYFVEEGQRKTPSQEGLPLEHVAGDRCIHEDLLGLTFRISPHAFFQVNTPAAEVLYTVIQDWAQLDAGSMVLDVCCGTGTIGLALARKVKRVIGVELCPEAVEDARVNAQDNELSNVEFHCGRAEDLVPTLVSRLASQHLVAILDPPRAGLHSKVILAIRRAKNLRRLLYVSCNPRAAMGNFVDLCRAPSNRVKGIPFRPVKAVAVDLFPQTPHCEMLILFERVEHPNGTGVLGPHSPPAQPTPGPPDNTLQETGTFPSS
Chain of UniProt Q7Z3J2 (Q7Z3J2 whole entry, looked up): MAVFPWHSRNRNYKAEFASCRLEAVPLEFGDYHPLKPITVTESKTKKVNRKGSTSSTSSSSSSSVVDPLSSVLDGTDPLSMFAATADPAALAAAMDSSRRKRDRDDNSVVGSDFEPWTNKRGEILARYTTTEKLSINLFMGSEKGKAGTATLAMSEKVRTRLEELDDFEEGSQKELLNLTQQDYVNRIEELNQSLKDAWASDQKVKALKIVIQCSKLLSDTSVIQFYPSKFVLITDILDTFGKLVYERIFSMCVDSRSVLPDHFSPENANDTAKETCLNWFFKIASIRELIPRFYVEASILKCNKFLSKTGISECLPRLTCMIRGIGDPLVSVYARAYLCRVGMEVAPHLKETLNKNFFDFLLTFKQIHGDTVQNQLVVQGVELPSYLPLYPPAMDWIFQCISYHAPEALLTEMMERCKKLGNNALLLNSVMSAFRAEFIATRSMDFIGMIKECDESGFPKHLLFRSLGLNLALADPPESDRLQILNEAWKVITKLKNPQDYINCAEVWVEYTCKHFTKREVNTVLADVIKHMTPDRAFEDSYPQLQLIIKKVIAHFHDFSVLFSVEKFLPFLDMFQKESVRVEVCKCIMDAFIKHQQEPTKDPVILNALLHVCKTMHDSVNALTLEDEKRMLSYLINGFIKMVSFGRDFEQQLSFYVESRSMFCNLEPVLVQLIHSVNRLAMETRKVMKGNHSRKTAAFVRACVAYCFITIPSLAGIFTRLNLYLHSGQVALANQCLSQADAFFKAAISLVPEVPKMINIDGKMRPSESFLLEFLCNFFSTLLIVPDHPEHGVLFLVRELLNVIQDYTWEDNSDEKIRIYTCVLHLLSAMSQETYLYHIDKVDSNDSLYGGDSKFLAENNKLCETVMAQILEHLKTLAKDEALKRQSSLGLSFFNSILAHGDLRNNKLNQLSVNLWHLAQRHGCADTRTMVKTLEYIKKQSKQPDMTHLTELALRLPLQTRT
Chain of UniProt Q93008 (Q93008 whole entry, looked up): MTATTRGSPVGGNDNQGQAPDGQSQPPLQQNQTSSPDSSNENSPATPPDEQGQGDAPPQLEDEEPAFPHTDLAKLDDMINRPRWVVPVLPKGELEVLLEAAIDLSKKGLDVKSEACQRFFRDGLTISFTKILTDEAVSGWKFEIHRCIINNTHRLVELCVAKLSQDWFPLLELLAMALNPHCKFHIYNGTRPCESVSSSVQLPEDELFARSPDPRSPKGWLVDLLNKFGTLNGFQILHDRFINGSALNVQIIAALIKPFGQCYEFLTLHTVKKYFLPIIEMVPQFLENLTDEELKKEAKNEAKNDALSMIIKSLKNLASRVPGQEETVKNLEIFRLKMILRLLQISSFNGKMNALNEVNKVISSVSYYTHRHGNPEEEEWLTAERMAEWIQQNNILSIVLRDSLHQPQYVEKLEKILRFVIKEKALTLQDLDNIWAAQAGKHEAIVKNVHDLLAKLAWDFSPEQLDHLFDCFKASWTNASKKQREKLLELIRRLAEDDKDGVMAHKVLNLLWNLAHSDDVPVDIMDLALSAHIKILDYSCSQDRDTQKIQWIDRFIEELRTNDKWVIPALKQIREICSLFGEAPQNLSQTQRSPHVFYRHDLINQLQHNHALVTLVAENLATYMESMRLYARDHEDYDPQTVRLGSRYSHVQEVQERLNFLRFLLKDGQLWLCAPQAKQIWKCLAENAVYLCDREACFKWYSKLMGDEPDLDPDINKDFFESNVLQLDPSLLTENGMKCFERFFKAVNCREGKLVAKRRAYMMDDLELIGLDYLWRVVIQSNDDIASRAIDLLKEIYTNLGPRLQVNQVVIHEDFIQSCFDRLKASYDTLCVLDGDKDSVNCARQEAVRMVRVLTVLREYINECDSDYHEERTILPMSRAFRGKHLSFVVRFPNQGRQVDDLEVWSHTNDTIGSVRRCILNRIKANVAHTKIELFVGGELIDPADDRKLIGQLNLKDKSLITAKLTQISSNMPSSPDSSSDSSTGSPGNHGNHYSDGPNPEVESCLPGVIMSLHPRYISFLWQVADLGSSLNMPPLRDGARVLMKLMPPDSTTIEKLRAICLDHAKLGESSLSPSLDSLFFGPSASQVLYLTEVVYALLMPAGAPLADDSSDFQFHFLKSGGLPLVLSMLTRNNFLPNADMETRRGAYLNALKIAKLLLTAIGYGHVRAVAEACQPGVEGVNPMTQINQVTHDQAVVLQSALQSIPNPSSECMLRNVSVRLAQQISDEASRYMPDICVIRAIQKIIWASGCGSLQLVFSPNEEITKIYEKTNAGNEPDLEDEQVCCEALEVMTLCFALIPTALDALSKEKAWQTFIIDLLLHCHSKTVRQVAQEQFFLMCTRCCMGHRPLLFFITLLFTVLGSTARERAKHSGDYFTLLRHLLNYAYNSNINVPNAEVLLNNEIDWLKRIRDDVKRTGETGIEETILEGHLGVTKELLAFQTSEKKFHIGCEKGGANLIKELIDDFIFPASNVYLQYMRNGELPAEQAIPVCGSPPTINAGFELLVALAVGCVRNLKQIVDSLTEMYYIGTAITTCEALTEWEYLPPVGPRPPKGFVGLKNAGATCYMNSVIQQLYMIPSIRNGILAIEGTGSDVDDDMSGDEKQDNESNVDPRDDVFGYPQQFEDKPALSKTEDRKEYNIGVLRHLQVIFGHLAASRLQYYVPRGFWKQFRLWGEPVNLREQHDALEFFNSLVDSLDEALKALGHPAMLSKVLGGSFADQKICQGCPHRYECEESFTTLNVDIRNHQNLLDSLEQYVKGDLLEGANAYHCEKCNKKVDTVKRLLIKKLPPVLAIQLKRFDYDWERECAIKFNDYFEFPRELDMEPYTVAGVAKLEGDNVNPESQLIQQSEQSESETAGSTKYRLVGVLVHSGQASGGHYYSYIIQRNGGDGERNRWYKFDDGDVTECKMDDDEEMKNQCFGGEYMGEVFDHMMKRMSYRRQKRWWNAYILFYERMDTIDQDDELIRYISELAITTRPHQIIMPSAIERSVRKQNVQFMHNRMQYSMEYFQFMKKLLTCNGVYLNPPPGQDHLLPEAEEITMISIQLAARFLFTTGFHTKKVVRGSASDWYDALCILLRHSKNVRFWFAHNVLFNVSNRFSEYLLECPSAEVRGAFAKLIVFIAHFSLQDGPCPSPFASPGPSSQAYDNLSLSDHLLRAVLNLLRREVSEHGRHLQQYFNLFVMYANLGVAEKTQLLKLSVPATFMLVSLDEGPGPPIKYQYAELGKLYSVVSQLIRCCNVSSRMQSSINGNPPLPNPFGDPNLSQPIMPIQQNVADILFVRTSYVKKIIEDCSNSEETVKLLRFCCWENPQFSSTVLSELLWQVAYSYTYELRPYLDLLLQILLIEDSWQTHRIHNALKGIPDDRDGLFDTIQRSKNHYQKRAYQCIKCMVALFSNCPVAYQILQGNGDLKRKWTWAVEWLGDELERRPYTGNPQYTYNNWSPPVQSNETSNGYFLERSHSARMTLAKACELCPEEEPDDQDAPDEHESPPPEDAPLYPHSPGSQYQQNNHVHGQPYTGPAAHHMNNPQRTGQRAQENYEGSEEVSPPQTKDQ
Chain of UniProt Q16763 (Q16763 whole entry, looked up): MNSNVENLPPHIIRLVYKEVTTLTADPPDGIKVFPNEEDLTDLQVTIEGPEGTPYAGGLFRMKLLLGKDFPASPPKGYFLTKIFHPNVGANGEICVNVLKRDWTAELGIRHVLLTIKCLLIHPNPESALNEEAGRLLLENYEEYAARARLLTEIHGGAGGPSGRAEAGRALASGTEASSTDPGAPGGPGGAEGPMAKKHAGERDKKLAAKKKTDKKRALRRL

| Target | log2 fold change [1] | log2 fold change [2] | log2 fold change [3] | log2 fold change [4] | log2 fold change [5] | log2 fold change [6] | log2 fold change [7] | log2 fold change [8] | log2 fold change [9] | log2 fold change [10] |
| --- | --- | --- | --- | --- | --- | --- | --- | --- | --- | --- |
| TRMT2A (UniProt Q8IZ69) | -0.034 | -0.016 | -0.072 | 0.152 | -0.041 | 0.019 | 0.063 | 0.045 | 0.07 | -0.122 |
| UBE2Q1 (UniProt Q7Z7E8) | 0 | -0.061 | 0.092 | 0.004 | 0.003 | -0.196 | 0.036 | 0.07 | 0.029 | -0.001 |
| WDR47 (UniProt O94967) | -0.024 | 0.048 | 0.024 | -0.003 | 0.109 | 0.09 | -0.052 | -0.011 | -0.034 | 0.025 |
| XPO6 (UniProt Q96QU8) | -0.033 | 0.177 | -0.277 | 0.031 | -0.001 | 0.104 | -0.011 | 0.027 | 0.179 | 0 |
| UGGT1 (UniProt Q9NYU2) | 0.013 | 0 | 0.012 | 0.009 | -0.005 | 0.005 | 0.008 | 0.016 | 0.017 | 0.012 |
| WDR7 (UniProt Q9Y4E6) | 0.025 | 0.024 | -0.029 | -0.096 | 0.042 | -0.009 | -0.003 | 0.08 | 0.065 | -0.075 |
| WDR43 (UniProt Q15061) | 0.008 | 0.08 | 0.016 | -0.051 | 0.062 | 0.009 | -0.012 | -0.053 | -0.035 | 0.081 |
| TRAPPC8 (UniProt Q9Y2L5) | 0.036 | -0.033 | -0.008 | 0.032 | 0.002 | -0.056 | 0.015 | 0.117 | -0.012 | -0.138 |
| UGDH (UniProt O60701) | -0.106 | 0.079 | 0.041 | -0.161 | 0.061 | -0.064 | 0.046 | 0.049 | -0.106 | 0.165 |
| VRK2 (UniProt Q86Y07) | 0.048 | -0.16 | 0.015 | 0.472 (active) | -0.01 | -0.08 | -0.057 | 0.012 | 0.026 | -0.115 |
| WRB (UniProt O00258) | -0.031 | 0.057 | 0.036 | -0.028 | -0.094 | -0.053 | -0.016 | 0.067 | 0.015 | 0.029 |
| TNPO1 (UniProt Q92973) | -0.008 | -0.034 | 0.058 | -0.116 | 0.002 | -0.128 | 0.052 | 0.011 | -0.034 | -0.113 |
| VPS13B (UniProt Q7Z7G8) | 0.023 | 0.015 | 0.045 | -0.033 | -0.064 | -0.062 | -0.01 | 0.015 | 0.028 | -0.134 |
| TRAPPC3 (UniProt O43617) | -0.003 | 0.002 | 0.074 | -0.006 | 0.06 | -0.048 | 0.028 | 0.017 | -0.008 | -0.023 |
| VPS50 (UniProt Q96JG6) | 0.012 | -0.118 | 0.044 | 0.049 | -0.017 | -0.066 | 0.01 | 0.086 | -0.032 | -0.023 |
| TMEM161B (UniProt Q8NDZ6) | 0.026 | -0.096 | 0.004 | 0.002 | 0.128 | -0.156 | 0.063 | 0.11 | -0.024 | -0.055 |
| UBE2S (UniProt Q16763) | 0.014 | 0.079 | 0.003 | -0.067 | 0.042 | -0.015 | 0.025 | 0.002 | 0.024 | 0.1 |
| UBC (UniProt P0CG48) | -0.003 | 0.208 | 0.05 | 0.064 | 0.075 | 0.014 | 0.009 | -0.009 | 0.035 | 0.091 |
| USP9X (UniProt Q93008) | -0.008 | -0.159 | -0.024 | 0.033 | 0.001 | -0.125 | 0 | 0.053 | 0.016 | -0.058 |
| USP7 (UniProt Q93009) | 0.008 | -0.311 | 0.147 | 0.07 | 0.046 | -0.157 | -0.077 | 0.146 | -0.039 | -0.175 |
| TRAPPC2L (UniProt Q9UL33) | 0.009 | -0.035 | 0.054 | 0.035 | 0.026 | -0.023 | 0.015 | 0.001 | -0.143 | 0.119 |
| VPS18 (UniProt Q9P253) | -0.008 | -0.21 | -0.013 | 0.05 | -0.035 | -0.041 | 0.009 | 0.063 | -0.014 | -0.203 |
| VTI1A (UniProt Q96AJ9) | -0.007 | -0.072 | 0.038 | -0.022 | 0.1 | 0.046 | 0.038 | -0.019 | 0.054 | -0.237 |
| TRAPPC13 isoform 5 (UniProt A5PLN9) | -0.037 | -0.054 | 0.067 | 0.009 | 0.02 | -0.007 | -0.028 | 0.087 | 0.047 | 0.032 |
| TRMT10C (UniProt Q7L0Y3) | 0.045 | 0.03 | 0.109 | -0.013 | 0.024 | -0.072 | 0 | 0.069 | -0.008 | 0.017 |
| VPS35L (UniProt Q7Z3J2) | 0.054 | -0.128 | -0.043 | 0.186 | 0.033 | 0 | 0.026 | 0.023 | 0.02 | -0.11 |
| VARS2, A0A0G2JL52 | 0.004 | 0 | 0.06 | 0.018 | 0.012 | -0.061 | -0.034 | 0.025 | 0.048 | -0.244 (active) |
| TMEM120A (UniProt Q9BXJ8) | -0.137 | 0.096 | 0.175 | -0.11 | -0.009 | -0.125 | -0.01 | -0.055 | -0.077 | 0.033 |
| TNFRSF10A (UniProt O00220) | -0.008 | 0.037 | 0.047 | -0.073 | 0 | 0.019 | -0.024 | -0.019 | -0.023 | -0.075 |
| TOP2A isoform 4 (UniProt P11388) | -0.071 | -0.157 | -0.337 | 0.559 | -0.185 | 0.158 | -0.025 | 0.015 | 0.362 | -0.376 |
